{
  "source": "PubChem BioAssay (Tox21)",
  "note": "Results filed as inconclusive are left out. Values without a mark were called inactive. Calls of active or inactive are those of the source. Calls come from the whole dose curve; as a rule, active = well fitted activation curve with a large enough effect in the repeat runs; inconclusive = weak or mixed curves; inactive = flat fitted curve, though single readings scatter. % is set by controls: 0 for no effect and ±100 for the full control effect; potency is the fitted concentration of half-maximal effect.",
  "data": [
    {"test": "A CellTox Green Cytotoxicity Assay to monitor cytotoxicity in HepG2 cells - 16 hour (AID 1224876); note: nearly all actives have a fitted effect of over 45% in size", "conditions": "CellTox Green fluorescence; series mostly up to 76.8 µM; cytotoxicity increase: at the top concentration", "from_the_text": "National Center for Advancing Translational Sciences [NCATS]\nNIH Chemical Genomics Center [NCGC]\nU.S. Environmental Protection Agency [EPA]\nNational Institutes of Environmental Health Sciences [NIEHS]\nNational Toxicology Program [NTP]\nCell-based models are critical for drug discovery. Determining the natural cytotoxic effects resulting from test compounds is an essential research activity. A CellTox Green Cytotoxicity Assay to monitor cytotoxicity in real time of continues cell culture during 40 hours of the compound treatment was used to screen Tox21 10K library compounds in HepG2 cells. CellTox Green Cytotoxicity Assay is a nonlytic, homogeneous, biofluorescent method to measure cytotoxicity in cell culture after experimental manipulation. The assay system uses a proprietary asymmetric cyanine dye that is excluded from viable cells but preferentially stains the dead cell's DNA. […] Viable cells produce no appreciable increases in fluorescence. Therefore, the fluorescence signal produced by the binding interaction with dead cell DNA is proportional to cytotoxicity.\nThe mixture of HepG2 cell suspension and reagents were dispensed at 600cells/6 ul/well in 1536-well tissue culture treated black solid bottom plates using a Multidrop dispenser. After the assay plates were incubated at a 37 C/5% CO2 incubator for 5 hours, 23 nL of compounds dissolved in DMSO, positive and negative controls was transferred to the assay plate by a pintool work station. The plates were incubated at 37 C for 40 hours. The fluorescence intensity were measured at 0h, 8h, 16h, 24h, 32h and 40h time points using ViewLux plate reader during compound treatment.", "values": [
      {"smiles": "CC[C@@H]1C[C@H](N(Cc2cc(C(F)(F)F)cc(C(F)(F)F)c2)C(C)=O)c2cc(C(F)(F)F)ccc2N1C(=O)OC(C)C", "cytotoxicity increase": "-9.02%"},
      {"smiles": "FC(F)(F)C(F)(F)C(F)(F)C(F)(F)C(F)(F)C(F)(F)CCI", "cytotoxicity increase": "1.91% [at 35.3 µM]"},
      {"smiles": "COc1ccc(OC)c(OC)c1", "cytotoxicity increase": "-2.26%"},
      {"smiles": "OC(CCN1CCCCC1)(c1ccccc1)C1CCCCC1", "note": "(stereo not given)", "cytotoxicity increase": "-2.31% [at 35.3 µM]"},
      {"smiles": "NCCCOCCOCCOCCCN", "cytotoxicity increase": "3.98%"},
      {"smiles": "CCCCCC(CO)CCC", "note": "(stereo not given)", "cytotoxicity increase": "-6.63%"},
      {"smiles": "Oc1ccc(C(O)CNCCCCCCNCC(O)c2ccc(O)c(O)c2)cc1O", "note": "(stereo not given)", "cytotoxicity increase": "-15.6% [at 35.3 µM]"},
      {"smiles": "O=C(O)C1CCC(C(=O)O)CC1", "note": "(stereo not given)", "cytotoxicity increase": "-12.1%"},
      {"smiles": "Cc1ccc(C(N)=O)cc1N", "cytotoxicity increase": "-4.41%"},
      {"smiles": "C1=Cc2ccccc2C1", "cytotoxicity increase": "-1.69%"},
      {"smiles": "CC(O)C1CCCCC1", "note": "(stereo not given)", "cytotoxicity increase": "-0.653%"},
      {"smiles": "CCC(=O)OC(C)(C)C1CC=C(C)CC1", "note": "(stereo not given)", "cytotoxicity increase": "-9.82%"},
      {"smiles": "CC1(C)[C@H]2CC[C@]1(C)[C@H](O)C2", "cytotoxicity increase": "-10.2%"},
      {"smiles": "CCCCCCCC/C=C\\CCCCCCCC(N)=O", "cytotoxicity increase": "14.2%"},
      {"smiles": "O=C1c2cccc(O)c2C(=O)c2c(O)cc(CO)cc21", "cytotoxicity increase": "0.794%"},
      {"smiles": "O=C(O)/C=C/c1cnc[nH]1", "cytotoxicity increase": "-0.0088%"},
      {"smiles": "CCc1nn(C2CCCCC2)c2cc(C3(C#N)CCC(C(=O)O)CC3)ccc12", "note": "(stereo not given)", "cytotoxicity increase": "3.86%"},
      {"smiles": "O=C(O)Cc1sc(-c2ccccc2)nc1-c1ccc(Cl)cc1", "cytotoxicity increase": "6.22% [at 35.3 µM]"},
      {"smiles": "CCCCCCOC(=O)CCC", "cytotoxicity increase": "-2.8%"},
      {"smiles": "CCCCOc1ccc(CC(=O)NO)cc1", "cytotoxicity increase": "0.0357% [at 35.3 µM]"},
      {"smiles": "Cc1cccc(C(C)(C)C)c1O", "cytotoxicity increase": "39%"},
      {"smiles": "CCCCCCc1ccc(N)cc1", "Potency": "49 µM (active)"},
      {"smiles": "CC[C@H](C)[C@@H](C(=O)O)n1sc2ccccc2c1=O", "cytotoxicity increase": "5.42%"},
      {"smiles": "CC(=O)[C@@]1(O)CC[C@H]2[C@@H]3C[C@H](C)C4=CC(=O)CC[C@]4(C)[C@H]3CC[C@@]21C", "cytotoxicity increase": "1.74% [at 35.3 µM]"},
      {"smiles": "C=CCCCCCC", "cytotoxicity increase": "2.41%"},
      {"smiles": "Oc1ccc(O)c2c(O)cccc12", "cytotoxicity increase": "-27%"},
      {"smiles": "CCOC(=S)SSC(=S)OCC", "cytotoxicity increase": "-1.39%"},
      {"smiles": "CCCCCC/C=C/C=O", "cytotoxicity increase": "0.209%"},
      {"smiles": "CC(C(=O)O)c1ccc(C(=O)c2ccccc2)s1", "note": "(stereo not given)", "cytotoxicity increase": "6.33% [at 35.3 µM]"},
      {"smiles": "COc1ccc([C@@H]2Sc3ccccc3N(CCN(C)C)C(=O)[C@@H]2OC(C)=O)cc1", "cytotoxicity increase": "-2.38% [at 35.3 µM]"},
      {"smiles": "CC(C)(C)c1cc(CCC(=O)OCC(COC(=O)CCc2cc(C(C)(C)C)c(O)c(C(C)(C)C)c2)(COC(=O)CCc2cc(C(C)(C)C)c(O)c(C(C)(C)C)c2)COC(=O)CCc2cc(C(C)(C)C)c(O)c(C(C)(C)C)c2)cc(C(C)(C)C)c1O", "cytotoxicity increase": "-6.01% [at 35.3 µM]"},
      {"smiles": "CCCCCCCCCCCCCCCBr", "cytotoxicity increase": "-1.31% [at 35.3 µM]"},
      {"smiles": "COC(=O)C(C)=O", "cytotoxicity increase": "-7.62%"},
      {"smiles": "CC(=O)/C(C)=C/C1C(C)=CCCC1(C)C", "note": "(stereo not given)", "cytotoxicity increase": "21.4%"},
      {"smiles": "CC1=CCC(C(C)C)C=C1", "note": "(stereo not given)", "cytotoxicity increase": "-2.64%"},
      {"smiles": "CCCCC(CC)(CO)CO", "cytotoxicity increase": "-1.59%"},
      {"smiles": "CCCCCCCCCCCCC(=O)O", "cytotoxicity increase": "-0.0635%"},
      {"smiles": "CCCCOC(O)CC", "note": "(stereo not given)", "cytotoxicity increase": "1.44%"},
      {"smiles": "Cl/C(=C\\n1cncn1)c1ccc(Cl)cc1Cl", "cytotoxicity increase": "1.68% [at 35.3 µM]"},
      {"smiles": "CCCOc1ccc2nc(NC(=O)OC)[nH]c2c1", "cytotoxicity increase": "-1.13% [at 35.3 µM]"}
    ]}
  ]
}
